We go through 18 compounds from PubChem BioAssay (NCATS).

Results filed as inconclusive are left out. Calls of active or inactive are those of the source. The call rests on the fitted dose curve; in most records, active means well fitted inhibition curve with a large enough effect; inconclusive means small, poorly fitted or top-dose-only effect; inactive means flat fitted curve, though single readings scatter.

This test has as its system CRL-7250. Description: qHTS assay to identify novel small-molecules to repurpose for Merkel cell carcinoma treatment (AID 1296009). Further: nearly all actives have a fitted effect of over 60% in size. Particulars: MCC and control cell lines, CellTiter-Glo viability, 72 h; at 44.8 µM (top of the series) unless noted. In short, it runs like this:
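After compound transfer in DMSO, plates were kept 72 hr at 37 degree celsius. Luminescent ATP signal from CellTiter-Glo served as viability measure, normalized against DMSO and no-cell controls.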
On the technique in general: qHTS replaces the single test concentration by a dilution series.
Regarding `CCN(CCCc1ccccc1)CCCc1ccccc1`, the call was inactive. For `CC1=CC(=O)c2ccccc2C1=O`, the result was inactive. Under `O=C(Nc1ccc(C(=O)O)c(O)c1)c1ccccc1` stands “inactive”. To `CC(C)Cn1cnc2c1c(=O)n(C)c(=O)n2C` belongs “inactive”; to `C[C@@H]1CC[C@@]2(OC1)O[C@H]1C[C@H]3[C@@H]4CC[C@H]5C[C@@H](O)CC[C@]5(C)[C@H]4CC(=O)[C@]3(C)[C@H]1[C@@H]2C`, “inactive [at 4.96 µM]”; to `CC(=O)SC[C@@H](Cc1ccccc1)C(=O)NCC(=O)OCc1ccccc1`, “inactive”. To `CC1CCc2cc(F)cc3c(=O)c(C(=O)O)cn1c23` (stereo not drawn) belongs “inactive”; to `CCN1CCCC(OC(=O)C(c2ccccc2)c2ccccc2)C1` (stereo not drawn), “inactive”. Turning to `CC(C)NCCCC1(C(N)=O)c2ccccc2-c2ccccc21`, the call was inactive. To `Cc1nc2sccn2c(=O)c1CCN1CCC(=C(c2ccc(F)cc2)c2ccc(F)cc2)CC1` belongs “inactive”. Under `Cc1c(C(=O)NN2CCCCC2)nn(-c2ccc(Cl)cc2Cl)c1-c1ccc(Cl)cc1` stands “inactive”; under `CCOC(=O)C1=C[C@]2(CC)CCCN3CCc4c(n1c1ccccc41)[C@@H]32`, “inactive”; under `CCN(CC)CC(=O)OCC(=O)[C@@]1(O)CC[C@H]2[C@@H]3CCC4=CC(=O)CC[C@]4(C)[C@H]3[C@@H](O)C[C@@]21C`, “inactive”.

With `CCCCCC(N)=O`, the call was inactive. To `CC(=O)OCC(=O)Nc1cc(C#N)cc(NC(=O)COC(C)=O)c1Cl` belongs “inactive”; to `OC(CCN1CCCCC1)(c1ccccc1)c1ccccc1`, “inactive”. Under `Nc1c2c(nc3c1CCC3)CCCC2` stands “inactive”; under `N#Cc1cc(NC(=O)C(=O)O)c(Cl)c(NC(=O)C(=O)O)c1`, “inactive”.
